High-throughput results (PubChem BioAssay)
This is a sample that favours compounds with a hit; in the whole collection about 3.5% have one here.
BoNT-A LC inh2 – BoNT A light chain protease inhibition | multiplex microsphere protease substrate cleavage, flow cytometry | inhibition, % at 10 µM | 0.17% of 360,000 active; note: plate controls were buffer without enzyme for full effect and enzyme alone for no effect
BoNT-F LC inh – blocks Botulinum neurotoxin F light chain protease | 0.22% of 360,000 active | inhibition, % at 10 µM | AID 588497 | Multiplex microsphere protease cleavage assay, flow cytometry; in the data active = inhibition above about 35%, passing the limit was not always enough; inconclusive = no clear call, values can overlap the other calls; note: plate controls were buffer without enzyme for full effect and enzyme alone for no effect
Anthrax LF inh2 – anthrax lethal factor protease inhibition; multiplex microsphere protease cleavage assay, LF; inhibition, % at 10 µM; 0.12% of 360,000 active; note: plate controls were buffer without enzyme for full effect and enzyme alone for no effect
Target sequence (P15917 whole entry, looked up): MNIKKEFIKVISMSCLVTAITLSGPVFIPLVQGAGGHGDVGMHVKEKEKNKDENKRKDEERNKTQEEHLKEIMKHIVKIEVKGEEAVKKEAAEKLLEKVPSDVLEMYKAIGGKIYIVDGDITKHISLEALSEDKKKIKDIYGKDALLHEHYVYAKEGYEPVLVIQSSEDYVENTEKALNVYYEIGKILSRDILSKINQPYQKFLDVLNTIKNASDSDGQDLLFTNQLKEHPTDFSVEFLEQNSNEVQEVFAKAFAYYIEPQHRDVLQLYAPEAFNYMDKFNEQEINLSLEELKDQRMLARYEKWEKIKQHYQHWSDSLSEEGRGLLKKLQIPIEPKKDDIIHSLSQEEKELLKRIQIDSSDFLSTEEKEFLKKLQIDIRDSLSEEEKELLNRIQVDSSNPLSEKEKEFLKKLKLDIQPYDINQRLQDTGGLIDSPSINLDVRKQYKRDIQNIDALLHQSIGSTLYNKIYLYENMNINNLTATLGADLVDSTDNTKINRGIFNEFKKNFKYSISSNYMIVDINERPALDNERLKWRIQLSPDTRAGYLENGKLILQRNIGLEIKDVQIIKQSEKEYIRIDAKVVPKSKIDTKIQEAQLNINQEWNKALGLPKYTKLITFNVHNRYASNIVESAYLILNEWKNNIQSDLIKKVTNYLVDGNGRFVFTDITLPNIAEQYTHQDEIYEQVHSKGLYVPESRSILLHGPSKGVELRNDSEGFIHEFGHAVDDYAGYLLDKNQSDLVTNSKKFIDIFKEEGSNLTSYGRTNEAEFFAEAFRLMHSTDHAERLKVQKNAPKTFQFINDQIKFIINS
Autofluor counter – flagged as autofluorescent in microsphere protease counterscreen. AID 624483. compound autofluorescence counterscreen, microsphere flow cytometry; active compounds read high. fluorescence intensity (test concentration not listed). 3.1% of 360,000 active; in the data active = fluorescence intensity above about 16000; inconclusive = no clear call, values can overlap the other calls
Active calls of the source: *; ? = inconclusive. Cut-off read from the data, not from the text of the source, unless noted: active = inhibition above about 30%; inconclusive = no clear call, values can overlap the other calls; inactive = below that.

SMILES	BoNT-A LC inh2	BoNT-F LC inh	Anthrax LF inh2	Autofluor counter
O=C1c2ccccc2C(=Nc2ccccc2)C1c1cccc(Br)c1 (stereo not drawn)	1	-2	-10	21729*
CCOc1cc(NC(=S)NCCCN2CCOCC2)c(OCC)cc1NC(=O)CC(C)C	-1	-4	-1	22374*
COc1ccc(C(=O)Nc2c(Cl)cc(Cl)cc2C(=O)NCCN2CCOCC2)cc1	?	-2	0	21881*
COC(=O)[C@]1(CC(C)C)N[C@H](c2ccc(-c3ccc(F)cc3)c(OC)c2)[C@@H]2C(=O)N(C)C(=O)[C@@H]21	0	-2	-3	4478
COc1cccc(NC(=O)CSc2nnc(Cc3cccn3C)n2-c2ccc(F)cc2)c1	0	-3	-3	5810
CN(C)S(=O)(=O)N1CCc2ccccc2C1	-3	-6	-1	24594*
CC(C)COc1ccc(-c2nnc(-c3ccco3)o2)cc1	-3	-6	-2	17184*
CCN(CC)S(=O)(=O)c1ccc(C(=O)OCCN2C(=O)c3cccc4c(N5CCOCC5)ccc(c34)C2=O)cc1	35*	20	28	7204
Cc1ccc(-n2c(C(C)n3nc(C)c([N+](=O)[O-])c3C)n[nH]c2=S)cc1 (stereo not drawn)	1	0	2	19726*
Cn1c(CSc2ncccn2)nnc1SCC(=O)N1CCCCC1	0	-2	-2	10816
CC1Cc2cc(S(=O)(=O)CCC(=O)NCc3ccco3)ccc2N1C(=O)C1CC1 (stereo not drawn)	1	-1	0	5073
CN(C)CC1(C)Cc2ccsc2C1O (stereo not drawn)	0	12	-1	3733
CC(C)NC(=O)CSc1nnc(-c2ccc(S(=O)(=O)N3CCCC3)cc2)n1CC1CCCO1 (stereo not drawn)	0	-5	1	3214
COC(=O)c1ccccc1NS(C)(=O)=O	-2	-8	-4	4666
N/C(=N\OC(=O)CCC1CCCCC1)c1cccnc1	-2	-2	-4	21493*
C=CCNC(=S)Nc1sc2c(c1C(=O)OCC)CC(C(C)C)OC2 (stereo not drawn)	0	0	0	22389*
Cn1c(O)c(C2=c3ccccc3=NC2=O)sc1=Nc1ccc(Cl)cc1	3	2	0	19149*
O=C(O)c1ccccc1C(=O)OC1CCCC2CCCC21 (stereo not drawn)	0	-5	0	3434
COc1cc2[nH]c(=S)n(NC(=O)CC(C)C)c(=O)c2cc1OC	?	-3	-4	24467*
CN(C)Cc1c(C(=O)N/N=C/CCc2ccccc2)nnn1-c1nonc1N	1	7	7	3057
COc1ccc(OC)c(N/C(C)=C/C(=O)c2ccc(Br)cc2)c1	-1	-7	-5	4241
CC(C)N(C)c1ncnc2c1ncn2[C@H]1CN(C2CCCC2)C[C@@H](CO)O1	0	-14	2	4081
OCCC1CN(Cc2ccccc2OC2CCCC2)CCN1Cc1ccsc1 (stereo not drawn)	0	-2	-1	1965
COC(=O)c1ccc(NC(=O)c2ccc(CN3CCOCC3)cc2)cc1	0	2	0	16430*
O=C(O)c1cccc(-n2cccc2/C=C/[N+](=O)[O-])c1	0	2	7	4211
SMILES	BoNT-A LC inh2	BoNT-F LC inh	Anthrax LF inh2	Autofluor counter
O=C(NCc1ccccc1)c1cc(=O)nc2sc(-c3ccccc3)nn12	-2	0	1	23048*
Cc1cccc(CN2CCN(C3CN(Cc4ccc(F)cc4)S(=O)(=O)C3)CC2)c1 (stereo not drawn)	0	2	-6	6081
CC(C)N1C(=O)C(=O)N(CC(=O)N2c3ccccc3NC(=O)CC2C)C1=O (stereo not drawn)	7	10	5	?
CCCCCCSc1ccc([C@H]2N[C@@](CC(C)C)(C(=O)OC)[C@H]3C(=O)N(C)C(=O)[C@@H]23)cc1OC	0	-4	-1	3029
O=C(c1ccc(Oc2ccccc2)cc1)c1nc2c(n1O)CCCC2	?	-5	-1	23776*
CCCOc1ccc(C(=O)c2nc3c(n2O)CCCC3)cc1	1	0	3	22563*
CCOC(=O)c1c[nH]n2c(=O)cc(C)nc12	-1	-15	-9	4965
CCn1cc(C(=O)OCC(=O)Nc2cccc(S(=O)(=O)N3CCOCC3)c2)c(=O)c2ccc(C)nc21	?	-1	0	16363*
Cn1ccnc1CN1CCCCC1C(=O)Nc1ccc(Oc2cccnc2)cc1 (stereo not drawn)	-1	2	-4	6013
COc1cc(CCN(C(=O)c2cccc(S(C)(=O)=O)c2)C(CCc2ccccc2)c2nc3ccccc3[nH]2)cc(OC)c1 (stereo not drawn)	0	1	0	5742
COc1ccc(OC)c(CN2CCN(C(=O)c3ccc(S(=O)(=O)N4CCCCCC4)cc3)CC2)c1	0	1	-4	3973
Cc1cc(C(=O)N2CCN(S(=O)(=O)c3ccc(C)c(C)c3)CC2)no1	-1	-2	2	6476
Cc1c(NC(=O)c2cc(=O)[nH]c3ccccc23)c(=O)n(-c2ccccc2)n1C	-3	-5	0	17099*
CC(=O)Nc1nonc1NC(=O)CSc1nc2ccccc2o1	0	0	-2	22359*
CCC(C)C(NC(=O)c1ccccc1)C(=O)Nc1ccc(S(=O)(=O)Nc2cc(C)nc(C)n2)cc1 (stereo not drawn)	-1	1	-5	3145
COc1ccccc1NC(=O)COC(=O)CCC(=O)c1cccs1	2	-4	0	?
Clc1ccc(Nc2cc(-c3ccccc3)nc3ncnn23)cc1	-6	-23	?	3874
COc1ccc(OS(=O)(=O)c2ccc(N3C(=O)CCC3=O)cc2)cc1	0	-5	-17	3689
COc1ccc(CCNC(=O)c2cc(-c3cc(Cl)cc(Cl)c3)oc2C)cc1	2	4	-7	21204*
O=C(Nc1ccccc1)c1ccc(N2CCN(c3ccccn3)CC2)c(S(=O)(=O)N2CCOCC2)c1	-1	-1	-2	16676*
CCCN1C(=O)CC(c2ccco2)Sc2ccccc21 (stereo not drawn)	-1	2	-2	9884
O=C1CCC(=O)N1OCCCOc1ccccc1	-2	-1	-3	17200*
CCOC(=O)n1c(SCC(N)=O)nc2ccccc21	-2	-17	-2	3304
O=C(CC(O)(c1ccccc1)C(F)(F)C(F)F)c1cccs1 (stereo not drawn)	?	-4	-1	20372*
CN1CCN(S(=O)(=O)c2ccc(NC(=O)C(C)(C)C)cc2)CC1	?	3	-1	22681*
SMILES	BoNT-A LC inh2	BoNT-F LC inh	Anthrax LF inh2	Autofluor counter
CC(C)(C)OC(=O)C[C@@H]1C/C=C\C[C@@H](CC(=O)N(CCO)Cc2ccccc2)C(=O)N[C@@H](c2ccccc2)COC1=O	1	5	1	2902
CCOc1ccc(NC(=S)Nc2cc(-c3ccccc3)[nH]n2)cc1	1	-1	-4	19137*
Cc1ccc(S(=O)(=O)N2C(=O)CCC2C(=O)N2CCN(C)CC2)cc1 (stereo not drawn)	1	3	0	22032*
CCOC(=O)N1CCC(Nc2c(NCCN3CCN(Cc4ccccc4)CC3)c(=O)c2=O)CC1	2	2	1	21681*
Cc1ccc(-c2cnn(-c3cccc([N+](=O)[O-])c3)c2N)cc1	0	0	-2	23689*
COc1cccc(N2C(=O)Nc3ccc(Br)cc3C2(O)C(=O)NCCN(C)C)c1 (stereo not drawn)	-2	-22	2	3175
Cc1ccc(C)n1-c1ccc(C(=O)N/N=C/c2ccncc2)cc1	0	-3	-2	5204
